In all, about 33,000 sequences were measured (“E-score (-0.5 to 0.5)”: median about -0.013, highest 2% from about 0.3 on). For the sample, the highest values were picked, then their nearest neighbours and some sequences at random.
Target: T1, Msn1 (UniProt P22148)
T1 sequence: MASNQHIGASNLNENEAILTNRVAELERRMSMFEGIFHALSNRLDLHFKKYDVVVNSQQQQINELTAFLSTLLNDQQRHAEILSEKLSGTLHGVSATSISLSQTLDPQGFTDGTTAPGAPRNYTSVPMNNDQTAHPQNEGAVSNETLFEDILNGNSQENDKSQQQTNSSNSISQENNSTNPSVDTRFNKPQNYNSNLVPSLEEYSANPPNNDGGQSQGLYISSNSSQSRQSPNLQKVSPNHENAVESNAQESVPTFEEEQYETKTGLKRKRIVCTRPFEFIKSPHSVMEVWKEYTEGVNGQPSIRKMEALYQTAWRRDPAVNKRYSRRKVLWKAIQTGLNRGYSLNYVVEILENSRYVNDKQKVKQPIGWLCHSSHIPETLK
Assay: PBM E-score (8-mer binding enrichment) (E-score (-0.5 to 0.5)); higher = stronger / more preferred TF binding
Conditions: protein concentration: 200 nM; construct: GST-full length
Description: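 Universal 'all 10-mer' protein binding microarrays (Agilent AMADID 015681) probed with GST-tagged S. cerevisiae TFs (full-length or DBD) made by in vitro transcription/translation (PURExpress), about 100-200 nM. Bound TF was detected with fluorescent anti-GST. Each ungapped 8-mer (which stands for itself and its reverse complement) is scored by the PBM enrichment score (E-score), a modified Wilcoxon-Mann-Whitney statistic from -0.5 to +0.5, computed with the Universal PBM Analysis Suite. Scale: above 0.35 generally sequence-specific binding.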

Sequence | PBM E-score
CGTGTCTA | 0.166
GTCCGAGA | 0.326
ATGTCTGC | 0.286
CATAGATA | 0.126
GAGGGCCA | -0.104
CTATGGAC | 0.257
ATAGGGCC | -0.158
GCTTTCCC | 0.00071
AAGGACGT | 0.32
AAATATAT | 0.306
AGATTGTC | 0.369
TACGACAA | 0.352
GCCGCCTA | -0.173
GAGTAGGA | -0.151
AAAAGACA | 0.342
GAATGACC | 0.201
AAATCTCC | -0.234
TGTCTAAA | 0.38
CTCTGTAC | 0.0138
GGAATAAA | 0.119
CTGGTCCC | -0.218
CTACGACC | -0.119
CACCCTAA | -0.141
ACCGATGC | -0.136
TAGGTGAA | 0.0103

Sequence | PBM E-score
CGATTAAA | 0.0941
TCATGTCA | 0.252
ACATTGTG | 0.207
TGGGACCA | -0.117
GAATTGCC | 0.0969
ACAAATAG | 0.322
GAATTGTA | 0.151
GCAGCCCA | -0.0983
AACATGGA | 0.159
CGTGTCTC | 0.26
ACCGAGAA | 0.149
TATGGAAA | 0.071
TACGGAAA | 0.17
AGATTAAT | 0.0857
CGAGACAC | 0.183
ACTATGGG | -0.169
CGATTGAC | 0.151
AGCAGTTA | -0.0695
ACCAGCCG | -0.0866
CAAAAGTC | 0.282
CGGGGTAC | -0.216
ATAGGACA | 0.457
CGAAACCG | 0.0338
ACCGATTC | -0.0811
AGTCTTAA | 0.11

Sequence | PBM E-score
TATTGGCA | 0.0554
CATTGTCG | 0.21
CCGGCTCC | -0.269
CATGGACG | 0.137
CGCTTGTC | 0.345
GCGCGATA | 0.119
AGACATGC | 0.21
ACCATAAA | 0.173
CACATCCC | -0.14
TGGTACAA | 0.386
CGGACACA | 0.371
CTGGCCAA | -0.0295
CCTTTGTA | 0.163
GACATGCA | 0.276
CTAAGACA | 0.302
AAAGACAT | 0.387
ACATACCG | 0.114
CTACCAAA | -0.0795
AATTAATT | 0.168
GCTGTCCC | -0.0712
ATTAATTA | 0.0938
CCACATAC | 0.0664
ATGTCTGA | 0.425
ATCACCAA | -0.0626
ACACATAG | 0.0311

Sequence | PBM E-score
AAGACACT | 0.163
ACCTCAGG | -0.129
AGAGTATG | -0.143
CTAAGTCC | -0.0602
AAATATAA | 0.272
ACATTTAT | 0.319
CTAGGATA | -0.13
GTTGTCTA | 0.165
AGTCTGAA | 0.029
ATTCGTCG | 0.0922
CGACAACA | 0.204
GTCCAAAC | 0.175
CATGTCAA | 0.236
AATTGTCC | 0.488
GGTCTGAA | 0.0803
GCGAGGAC | 0.0256
CGGACTTA | 0.215
CACAGACG | -0.0835
ACGACAAG | 0.0652
AAATTAAC | 0.0769
TGGACTAA | 0.183
ACAAGACA | 0.34
ATAATGTG | -0.0687
ATAACAAT | 0.00977
CAGTGTCA | -0.105

Sequence | PBM E-score
TCATCCGA | 0.183
TATGGTGA | -0.0581
GAAATGAC | 0.216
ATCTTCCA | -0.148
CGAATGAC | 0.258
TGGGAGAA | -0.209
GCGGGCAC | -0.0424
ATCCGAGA | 0.187
CGGGAGGA | -0.0135
TCGACAAA | 0.378
CACACCCC | -0.293
CTTATGTC | 0.374
CGTTACTC | -0.115
GGACTTAC | 0.273
AGTTTTTC | 0.0155
AATTTCAG | 0.127
CAAGGACG | 0.148
GACATTCA | 0.449
CAGAGAAG | -0.18
TGTCTGAA | 0.364
CGGACGAA | 0.337
ATACAAAT | 0.335
ATTGCCGG | -0.0182
AGAGACAA | 0.375
ATCGCTAG | 0.022

Sequence | PBM E-score
CCGAACGC | 0.158
CCACATTA | -0.107
AGGACAGA | 0.437
GAGAGTTA | -0.0018
ATTCCTCG | 0.0159
AAAGGACG | 0.032
GAGGCGCC | -0.178
GGATAGAC | -0.0706
ACAAAAAG | 0.216
GCTTTTCC | -0.0951
CCGTGTCC | 0.413
GCAATGAA | 0.0712
AGGGAGGG | -0.283
AGATGCGA | 0.0645
ACTTGTGC | -0.14
CGACAGAC | -0.0767
AGACAAAT | 0.482
AAAAATAG | 0.189
GTCGGATA | 0.0474
AATGTCTA | 0.454
AACATGTG | 0.0694
CCGTGACA | 0.164
GCAGACAC | 0.203
CGATGACA | 0.314
CTGTCTTA | 0.181

Sequence | PBM E-score
ACAAATCG | 0.276
TCCTCTAA | -0.0667
CTGGGGCC | -0.384
AAATGTAT | 0.28
TATAAAAA | 0.318
CTTCGTCC | -0.0108
CAGACATC | 0.246
GAAAAGGC | -0.0462
ATGACGAA | 0.0573
AGCACCAA | 0.0195
ATTCGCTG | 0.00671
AGACATAT | 0.47
AGTGACAA | 0.302
AACATATA | 0.0881
GGACATCC | 0.475
CACACTAC | -0.188
TAGTTGCA | 0.0158
TCATGACA | 0.388
CATTGCGA | -0.0316
CTTGTCTA | 0.324
ATGGCTGA | -0.133
GAAATCTA | -0.139

From the supplement of paper PMC3334620
